Experimental data from the supplement of paper PMC10338343.
± gives the standard deviation. Whole data set: some 6,200 sequences, median “pre-steady-state target cleavage rate” near 0.29, cut for the highest 2% near 2. Many of the other results were omitted from the sample, so the highest values are more common in it than they were.

System: MIWI (PIWIL1) piRISC loaded with piRNA #1 (30 nt)
Assay: pre-steady-state target cleavage rate (min^-1); MIWI and MILI are mouse PIWI proteins and EfPiwi is from a freshwater sponge; tags in brackets are library labels; higher = faster piRNA-guided slicing of the target
Conditions: guide: piRNA #1 5'p-UGAGGUAGUAGGUUGUAUAGUAUCCAGAGG; auxiliary factor: 500 nM mouse GTSF1
Procedure: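 Cleave-'n-Seq: a library of target RNAs (target site embedded in constant flanks, ACAGCATTCCGCGTTAGTGATATCCG... 5' flank; DNA-blocked outside the site) at 0.1 nM was incubated with 1 nM active mouse MILI or MIWI piRISC (synthetic 5'-monophosphorylated piRNA guide) with or without 500 nM mouse GTSF1 at 33 °C for 1 min to 16 h. Uncleaved targets were sequenced and normalised to non-target controls, and the pooled three trials were fitted to a burst-and-steady-state model to give the pre-steady-state cleavage rate (min^-1; k3 is constrained to at most 1e-4). Sequence is the target site only; target names encode pairing extent (gX:gY) and contiguous / 1-mismatch / 2-mismatch / bulge geometry. Fits with R² ≤ 0 are excluded.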

Sequence	pre-steady-state target cleavage rate
GGAGACCUUACUAUACAACCUACCACCUCA	0.847 ± 0.06
GCUCGUGGAUACUAUACAACCUACUACCUCA	1.85 ± 0.095
CCUGUGGAUACUAUACAACCUACUACCUCA	1.86 ± 0.11
GCUCUGGUUACUAUACAACCUACUACCUCA	2.1 ± 0.12
CGUCUGGAUACUAUACAACCUACUACCUGA	0.517 ± 0.044
GCUCUGGAUACUAUACAACCUACUACCUCG [g2:g29:cont:t1G]	1.29 ± 0.098
CCUCUGGAUACUAUACAACCCUACUACCUCA	0.00658 ± 0.0036
CCUCUGGAUACUAUACAACCUACUACCUCA [g2:g30:cont:t1A]	1.96 ± 0.12
GGUCUGGUUACAAUACAACCUACUACCUCA	1.59 ± 0.12
GGAGACCUUACUGUACAACCUACUACCUCA	0.655 ± 0.077
GGAGUUGAUACUAUACAACCUACUACCUCA	1.97 ± 0.13
GCUCAGGUUACUAUACAACCUACUACCUCA	2.01 ± 0.12
GCUCAGGAUUCUAUACAACCUACUACCUCA	1.87 ± 0.092
GGAGACCAUACUAUACAACCUACCUACCUCA	1.06 ± 0.066
GGAGACGAUACUAUACAACCUACUACCUCCA	2.06 ± 0.12
GGAGACCAUACUUACAACCUACUACCUCA	0.269 ± 0.028
GCUCUGGAUACUAUACAACCAUCUACCUCA	0.0463 ± 0.011
GCUCUCGGAUACUAUACAACCUACUACCUCA	1.76 ± 0.088
GGUCUGGAUACUAUACAACUUACUACCUCA	0.481 ± 0.028
CCUCUGGAAACUAUACAACCUACUACCACA	2.19 ± 0.26
GGUGACGAUACUAUACAACCUACUACCUCA	1.82 ± 0.098
GCUCUGGAUACUAUACAACCUAUUACCUCA	1.88 ± 0.13
GGAGACCUAUGAAUACUAGCUACUACCUCA	< 0.0001
GGAGACCUAACUAUACAACCUACUACCAGA	0.385 ± 0.062

Sequence	pre-steady-state target cleavage rate
GGUCUGGAUAGUAUACAACCUACUACGUCA	0.583 ± 0.055
CCUCUUGGAUACUAUACAACCUACUACCUCA	2.3 ± 0.12
GGUCUGAAUACUAUACAACCUACUACCUCA	1.8 ± 0.097
CCUCUCGAUUCUAUACAACCUACUACCUCA	2.25 ± 0.15
GGAGUGCAUACUAUACAACGUACUACCUCA	0.714 ± 0.039
CCACUGGUUACUAUACAACCUACUACCUCA	2.28 ± 0.14
GCACUGGAUACUAUACAACCUACUACCUCA	1.81 ± 0.093
GGAGACCAUACUAAACAACCUACUUCCUCA	0.195 ± 0.024
GGUCUAGAUACUAUACAACCUACUACCUCA	1.81 ± 0.11
GCUCAGGAUACUAAACAACCUACUACCUCA	1.95 ± 0.12
GGAGACGAUACUAUACAACAUACUACCUCA	1.16 ± 0.077
GGACUGGAUACUAUCCAACCUACUACCUCA	1.76 ± 0.11
GGACUAGAUACUAUACAACCUACUACCUCA	1.77 ± 0.1
GGAGACCAUAUAUACAACCUACUACCUCA	0.184 ± 0.018
CCUCUAGAUACUAUACAACCUACUACCUCA	2.2 ± 0.13
GGAGAGGAUACUAUACACCCUACUACCUCA	1.4 ± 0.068
CCUCUCCAUACUAUACAACCUACUACCUCA	2.04 ± 0.12
GCUCUGGAUACUAUCAACCUACUACCUCA	1.78 ± 0.12
GGAGACCUUACUAUUCAACCUACUACGUCA	0.678 ± 0.064
GCUGUGGAUACUAUACAACCUACUACCUGA	0.776 ± 0.18
CCUCUCGAUACUAUACAACCUUCUACCUCA	0.676 ± 0.035
GGUCAGGAUACUAAACAACCUACUACCUCA	1.74 ± 0.096
GCUCUGGAUACUAUGCAACCUACUACCUCA	1.84 ± 0.1
CCUCUGGAUACUAUACAACCUACUACCUA	1.52 ± 0.096

Sequence	pre-steady-state target cleavage rate
GCUCUGGAUACCAUACAACCUACUACCUCA	0.756 ± 0.059
CCUCAGGAUACUUUACAACCUACUACCUCA	2.1 ± 0.13
GGUCUGGAUAUUAUACAACCUACUACCUCA	1.98 ± 0.12
GCUCUGGAUACUAUACAACCUACUACCUACA	1.87 ± 0.13
GCUCUAGGAUACUAUACAACCUACUACCUCA	1.85 ± 0.095
GGAGUGGAUACUAUACUACCUACAACCUCA	0.428 ± 0.052
GGUGUGGUUACUAUACAACCUACUACCUCA	1.54 ± 0.097
GCUCUGGUUACUAUUCAACCUACUACCUCA	1.88 ± 0.12
GGUCUGGAUACUAUACAACCUACUACUCUCA	1.2 ± 0.1
GCUCUUGAUACUAUACAACCUACUACCUCA	2.03 ± 0.11
GCUCUGGAUACUAUACAACGUACUUCCUCA	0.486 ± 0.045
GGAGACGAUACUAUACAACCUAGAUCCUCA	0.113 ± 0.015
CCUCUGGAUACUAUACAACCUACUACCUCC [g2:g30:cont:t1C]	2.18 ± 0.14
CCUCUCGAUACUAUACAACCUACUACCACA	2.21 ± 0.12
GCUCUGGAUACUAUACAACCUAUCUACCUCA	0.356 ± 0.028
CUCUGGAUACUAUACAACCUACUACCUCA	2.17 ± 0.14
CCAGUGGAUACUAUACAACCUACUACCUCA	2.01 ± 0.11
GGAGACCUAACUAUACUAGCUACUACCUCA	0.0132 ± 0.006
GCUCUGCAUACUAUACAACCUACUACGUCA	1.24 ± 0.086
GGAGACGAUACUAUACAACCUACUACCUCG [g2:g24:cont:t1G]	1.1 ± 0.063
CCUCUGGAUACCUAUACAACCUACUACCUCA	1.18 ± 0.072
GCUCUCGAUUCUAUACAACCUACUACCUCA	2.09 ± 0.12
CCUACUGGAUACUAUACAACCUACUACCUCA	2.04 ± 0.11
GGUCAGGAUACUUUACAACCUACUACCUCA	1.54 ± 0.085

Sequence	pre-steady-state target cleavage rate
CCUUCUGGAUACUAUACAACCUACUACCUCA	2.22 ± 0.12
CCUCUGGAUACUAUCAACCUACUACCUCA	1.82 ± 0.12
GGUCUCGAUACAAUACAACCUACUACCUCA	1.77 ± 0.12
GGUCUGCUUACUAUACAACCUACUACCUCA	1.74 ± 0.12
GGAGACGAUAGUAUACUACCUACUACCUCA	0.67 ± 0.071
GGAGACCUUACUAUACAAGCUAGUACCUCA	0.471 ± 0.033
GGAGACCUAACUAUACAACGUACUACCACA	0.165 ± 0.031
CCUCAGGAUACUAUACAACCUACUACCUCA	1.98 ± 0.12
GGAGACCUAUCUAUAGAACCUAGUACCUCA	0.0363 ± 0.0089
GGACUGGAUUCUAUACAACCUACUACCUCA	1.63 ± 0.11
GCAUCUGGAUACUAUACAACCUACUACCUCA	1.82 ± 0.087
GGUCUGGAUACUAUACAACCUUACUACCUCA	0.00317 ± 0.0022
GGAGACCUUUCUAUACAACCUAGUACCUCA	0.238 ± 0.034
GGAGUGUGAUACUAUACAACCUACUACCUCA	1.81 ± 0.1
GGACUGGAUACUAUACAACCUACCUACCUCA	1.06 ± 0.094
GGAGACCUUAGUAUACAACCUACAACCUCA	0.0975 ± 0.018
GGUCUGGAUAGUAUACAACCUACUACCUGA	0.248 ± 0.041
GCUCUGGAUACUAUACAACCUACUAUCUCA	2.32 ± 0.24
GCUCUGGAUACUAUACAACCUACAUACCUCA	1.87 ± 0.16
GGAGACCUAUCUAAACAACCUACAACCUCA	0.00335 ± 0.0022
GGAGUGGAUACUAUACAACCUACUGACCUCA	0.489 ± 0.043
CCUCUGGAUACUAUACAACCUACUAACCUCA	2.09 ± 0.13
GCUCCUGGAUACUAUACAACCUACUACCUCA	2.13 ± 0.11
GGAGUGCAUACAAUACAACCUACUACCUCA	1.11 ± 0.092

Sequence	pre-steady-state target cleavage rate
GCUCUCGAUACUAUACAACCUUCUACCUCA	0.639 ± 0.034
GGAGUGGUUUCUAUACAACCUACUACCUCA	1.32 ± 0.081
GGAGUGGAUACUAUCACAACCUACUACCUCA	1.49 ± 0.12
GCCCUGGAUACUAUACAACCUACUACCUCA	2.17 ± 0.12
GCGCUGGAUACUAUACAACCUACUACCUCA	1.85 ± 0.1
GGAGACGAAACUAUACAAGCUACUACCUCA	0.872 ± 0.057
GCUCUGGAUACUAAUACAACCUACUACCUCA	1.49 ± 0.09
CCUCUGCAUACUAUACAACCUACAACCUCA	1.7 ± 0.12
GGUCUGGAUACUAUAUAACCUACUACCUCA	1.86 ± 0.1
GGAGACCAUACUAAUACAACCUACUACCUCA	0.978 ± 0.08
GGUCUGGAUAGUAUACAACGUACUACCUCA	0.319 ± 0.047
GGUCUGCAUACUUUACAACCUACUACCUCA	1.48 ± 0.12
GGAGACGAUACUAUACAACCUACAUCCUCA	0.342 ± 0.029
GCUCUGGAUAAUAUACAACCUACUACCUCA	2.07 ± 0.13
GCUCUGGAUAGUAUUCAACCUACUACCUCA	0.849 ± 0.044
GGAGAGGAUACAAUACAACCUACUACCUCA	1.18 ± 0.063
GGUCUGGAUACGAUACAACCUACUACCUCA	1.79 ± 0.11
GGUCUGGAUACAAUACUACCUACUACCUCA	1.09 ± 0.092
GCUCUGGAAACUAUACAACCUACUACCACA	1.42 ± 0.15
GGAGACCUAACUAUACAACCUUCUACCACA	0.194 ± 0.026
GGACUGGAUACUAUACAACCUACUACCUCC [g2:g27:cont:t1C]	1.42 ± 0.088
GGUCUGCGAUACUAUACAACCUACUACCUCA	1.79 ± 0.071
CCUCUCGGAUACUAUACAACCUACUACCUCA	2.06 ± 0.15
CCUCUGGAUAUUAUACAACCUACUACCUCA	2.15 ± 0.12

Sequence	pre-steady-state target cleavage rate
GGAGAGGAUACUAUACAACCUACUACCUUA	1.28 ± 0.066
GGAGAUGAUACUAUACAACCUACUACCUCA	1.86 ± 0.095
GGAGACCUAUGAUAACAACCUACAUGGAGA [g8:g16:cont:t1A]	< 0.0001
GCUCUGGAUACUAUACAACCUACAACCUGA	0.744 ± 0.14
CCCUCUGGAUACUAUACAACCUACUACCUCA	2.25 ± 0.12
GCUGUGCAUACUAUACAACCUACUACCUCA	1.91 ± 0.12
GCUCUGGAAUACUAUACAACCUACUACCUCA	1.92 ± 0.1
CCUCUGGAUAGAAUACAACCUACUACCUCA	1.24 ± 0.066
CCUCUGGAUACUAUACAACCUACUACCUAA	1.9 ± 0.1
CCUCUGAAUACUAUACAACCUACUACCUCA	2.09 ± 0.13
CCUCAGGAAACUAUACAACCUACUACCUCA	2.04 ± 0.1
GGUCUCGAUACUAUACAACCUACUACCUCA	1.83 ± 0.12
GGAGAGGUUACUAAACAACCUACUACCUCA	1.21 ± 0.08
GGACUGGAUACUAUACAAGGUACUACCUCA	0.331 ± 0.036
GGAGUGGAUACUAUACAACCUACUAACCUCA	0.901 ± 0.053
GCUCUGGCUACUAUACAACCUACUACCUCA	1.93 ± 0.099
GGAGACCAUACUAUUCUACCUACUACCUCA	0.224 ± 0.035
GGAGACGAUACAAUACAACCUACUUCCUCA	0.408 ± 0.056
GGAGAGGAUACUAUACAUCCUACUUCCUCA	0.0568 ± 0.0099
GGUCAGGAUUCUAUACAACCUACUACCUCA	1.77 ± 0.12
GGAGACGAAAGUAUACAACCUACUACCUCA	0.527 ± 0.062
GCUCAGGAUACUAUACAACCUACUACCUCA	1.85 ± 0.11
